{"source": "PubChem BioAssay (NCATS)", "note": "Calls of active or inactive are those of the source. Entries that show only a call come without a potency. Calls come from the whole dose curve; as a rule, active = well fitted cell-killing curve with a large enough effect; inconclusive = small, poorly fitted or top-dose-only effect; inactive = flat fitted curve, though single readings scatter. Potency is the fitted concentration of half-maximal effect.", "data": [{"test": "Cell Viability - LYMP1-002 - Assay at 24 hr (AID 993)", "conditions": "LYMP1-002 lymphoblastoid cells viability; series mostly up to 92.2 µM", "source_text": "NIH Chemical Genomics Center [NCGC]\nNIH Molecular Libraries Screening Centers Network [MLSCN]\nNational Institutes of Environmental Health Sciences [NIEHS]\nNational Toxicology Program [NTP]\nWe have developed a 1536-well cell-based assay for quantitative high throughput screening (qHTS) against a number of cell lines to determine in vitro cytotoxicity of small molecules. This particular assay uses a human lymphoblastoid cell line (LYMP1-002) purchased from Coriell Institute for Medical Research.\nNCGC Assay Protocol Summary:\nThe CellTiter-Glo luminescent cell viability assay (Promega) is a homogeneous method to measure the number of viable cells in culture. The end point readout of this assay is based on quantitation of intracellular ATP, an indicator of metabolic activity, using the luciferase reaction. Luciferase catalyzes the oxidation of beetle Luciferin to oxyluciferin and light in the presence of ATP. The luminescent signal is proportional to amount of ATP present.\nUsing the CellTiter-Glo luminescent cell viability assay, the amount of cellular ATP was measured in the lymphoblastoid cell line with complete culture medium following compound treatment for 24 hours. The assay was performed in opaque white Kalypsys 1536-well plates. In the screen, tetraoctylammonium bromide was used as positive control. Library compounds were measured for their ability to cause acute toxicity in the cell line, as reflected by a decrease in intracellular ATP levels, in a concentration-dependent manner. […] AC50 values were determined from concentration-response data modeled with the standard Hill equation.\nqHTS protocol for CellTiter Glo lymphoblastoid cellular assay\n[Step] [Parameter] [Value] [Description]\n1. Reagent; 5 uL; 2500 lymphoblastoid cells/well\n2. Time; 5 hr; 37 C incubation\n4. Controls; 23 nL; Tetraoctylammonium bromide 6.4pM to 92 uM\n5. Time; 24 hr; 37 C incubation\n6. Reagent; 5 uL; CellTiter Glo reagent\n7. Time; 30 min; Room Temperature\n8. Detection; Luminescence; Viewlux plate reader\nKeywords: cell viability, cytotoxicity, lymphoblastoid cell line, luminescence, NTPHTS, NTPHTS_NCGC, NIEHS, DSSTox, MLSMR, MLSCN, NIH Roadmap, qHTS, NCGC", "values": [{"smiles": "NC(N)=NC(N)=NCCc1ccccc1", "Potency": "inactive"}, {"smiles": "O=C(O)c1cc(=O)[nH]c(=O)[nH]1", "Potency": "inactive"}, {"smiles": "CC1=NN(c2ccccc2)C(=O)C1", "Potency": "inactive"}, {"smiles": "C[C@]12C=CC(=O)C=C1CC[C@@H]1[C@@H]2C(=O)C[C@@]2(C)[C@H]1CC[C@]2(O)C(=O)CO", "Potency": "inactive"}, {"smiles": "Cc1ccnc2c1NC(=O)c1cccnc1N2C1CC1", "Potency": "inactive"}, {"smiles": "O=C(N[C@H](CO)[C@H](O)c1ccc([N+](=O)[O-])cc1)C(Cl)Cl", "Potency": "inactive"}, {"smiles": "Cc1cc(NS(=O)(=O)c2ccc(N)cc2)no1", "Potency": "inactive"}, {"smiles": "CC[C@H](C)C(=O)O[C@H]1C[C@@H](C)C=C2C=C[C@H](C)[C@H](CC[C@@H]3C[C@@H](O)CC(=O)O3)[C@H]21", "Potency": "inactive"}, {"smiles": "COc1ccc2cc3[n+](cc2c1OC)CCc1cc2c(cc1-3)OCO2", "Potency": "inactive"}, {"smiles": "NNC(=O)c1ccncc1", "Potency": "inactive"}, {"smiles": "Cc1noc(NS(=O)(=O)c2ccc(N)cc2)c1C", "Potency": "inactive"}, {"smiles": "CN(C)c1ccc(C(=C2C=CC(=[N+](C)C)C=C2)c2ccc(N(C)C)cc2)cc1", "Potency": "3.16 µM (active)"}, {"smiles": "Cc1ncc([N+](=O)[O-])n1CCO", "Potency": "inactive"}, {"smiles": "CCc1cc(C(N)=S)ccn1", "Potency": "inactive"}, {"smiles": "Cc1nnc(NS(=O)(=O)c2ccc(N)cc2)s1", "Potency": "inactive"}]}]}
